Reference: the supplement of paper PMC8975748
Counter-ions that a name gives are not always drawn. ± gives the standard deviation of the averaged measurements.

What was measured:
[1] = system: Saccharomyces cerevisiae BY4741 SeMeCo community; experiment: mean cell size (pixel area) (pixels); higher = larger cells; settings: 10 µM; 24 h; SM minimal medium
Method in brief: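 Mean cell pixel area per well was measured in a four-plasmid fluorescent community of Saccharomyces cerevisiae BY4741, where every plasmid complements one auxotrophy and carries a fluorescent marker. Cells from an overnight preculture at OD600 = 1.0 were diluted to OD600 = 0.3 and dispensed at 70 µl into 384-well plates acoustically predosed with drug to a final 10 µM in SM medium. Incubation lasted 24 h, followed by paraformaldehyde fixation, automated confocal imaging and analysis in Harmony. Reported figures are averaged over 3 replicates. Same SeMeCo high-content imaging drug screen: Selleck FDA-approved drugs at 10 µM, 24 h in SM medium, 384-well plates, 3 replicates.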

[2] = system: Saccharomyces cerevisiae BY4741 SeMeCo community; experiment: z-score of prototroph abundance vs DMSO median; higher = larger share of this subpopulation than in DMSO controls; settings: 10 µM; 24 h; SM minimal medium; subpopulation (auxotrophy): Prototroph
Method in brief: (§1)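 Automated confocal microscopy of paraformaldehyde-fixed cells was used to follow a Saccharomyces cerevisiae BY4741 community carrying four plasmids, each restoring one auxotrophy and encoding a distinct fluorescent protein. The community was pre-grown overnight to OD600 1.0, diluted to 0.3, and added at 70 µl to 384-well plates acoustically predosed with library drugs (10 µM final) for 24 h of growth in minimal SM medium. Single-auxotroph fluorescent strains set thresholds and autofluorescence correction, and each subpopulation's abundance was scored as a z-score against the vehicle-well median.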

[3] = system: Saccharomyces cerevisiae BY4741 SeMeCo community; experiment: z-score of subpopulation abundance vs DMSO median, subpopulation auxotrophic for M; higher = larger share of this subpopulation than in DMSO controls; settings: 10 µM; 24 h; SM minimal medium; subpopulation (auxotrophy): M
Method in brief: as §1

[4] = system: Saccharomyces cerevisiae BY4741 SeMeCo community; experiment: z-score of subpopulation abundance vs DMSO median, subpopulation auxotrophic for L; higher = larger share of this subpopulation than in DMSO controls; settings: 10 µM; 24 h; SM minimal medium; subpopulation (auxotrophy): L
Method in brief: as §1

[5] = system: Saccharomyces cerevisiae BY4741 SeMeCo community; experiment: z-score of subpopulation abundance vs DMSO median, subpopulation auxotrophic for U; higher = larger share of this subpopulation than in DMSO controls; settings: 10 µM; 24 h; SM minimal medium; subpopulation (auxotrophy): U
Method in brief: as §1

[6] = system: Saccharomyces cerevisiae BY4741 SeMeCo community; experiment: z-score of subpopulation abundance vs DMSO median, subpopulation auxotrophic for H; higher = larger share of this subpopulation than in DMSO controls; settings: 10 µM; 24 h; SM minimal medium; subpopulation (auxotrophy): H
Method in brief: as §1

[7] = system: Saccharomyces cerevisiae BY4741 SeMeCo community; experiment: z-score of subpopulation abundance vs DMSO median, subpopulation auxotrophic for LU; higher = larger share of this subpopulation than in DMSO controls; settings: 10 µM; 24 h; SM minimal medium; subpopulation (auxotrophy): LU
Method in brief: as §1

[8] = system: Saccharomyces cerevisiae BY4741 SeMeCo community; experiment: z-score of subpopulation abundance vs DMSO median, subpopulation auxotrophic for LM; higher = larger share of this subpopulation than in DMSO controls; settings: 10 µM; 24 h; SM minimal medium; subpopulation (auxotrophy): LM
Method in brief: as §1

[9] = system: Saccharomyces cerevisiae BY4741 SeMeCo community; experiment: z-score of subpopulation abundance vs DMSO median, subpopulation auxotrophic for HM; higher = larger share of this subpopulation than in DMSO controls; settings: 10 µM; 24 h; SM minimal medium; subpopulation (auxotrophy): HM
Method in brief: as §1

[10] = system: Saccharomyces cerevisiae BY4741 SeMeCo community; experiment: z-score of subpopulation abundance vs DMSO median, subpopulation auxotrophic for HU; higher = larger share of this subpopulation than in DMSO controls; settings: 10 µM; 24 h; SM minimal medium; subpopulation (auxotrophy): HU
Method in brief: as §1

[11] = system: Saccharomyces cerevisiae BY4741 SeMeCo community; experiment: z-score of subpopulation abundance vs DMSO median, subpopulation auxotrophic for UM; higher = larger share of this subpopulation than in DMSO controls; settings: 10 µM; 24 h; SM minimal medium; subpopulation (auxotrophy): UM
Method in brief: as §1

[12] = system: Saccharomyces cerevisiae BY4741 SeMeCo community; experiment: z-score of subpopulation abundance vs DMSO median, subpopulation auxotrophic for HL; higher = larger share of this subpopulation than in DMSO controls; settings: 10 µM; 24 h; SM minimal medium; subpopulation (auxotrophy): HL
Method in brief: as §1

[13] = system: Saccharomyces cerevisiae BY4741 SeMeCo community; experiment: z-score of subpopulation abundance vs DMSO median, subpopulation auxotrophic for HLU; higher = larger share of this subpopulation than in DMSO controls; settings: 10 µM; 24 h; SM minimal medium; subpopulation (auxotrophy): HLU
Method in brief: as §1

[14] = system: Saccharomyces cerevisiae BY4741 SeMeCo community; experiment: z-score of subpopulation abundance vs DMSO median, subpopulation auxotrophic for HLM; higher = larger share of this subpopulation than in DMSO controls; settings: 10 µM; 24 h; SM minimal medium; subpopulation (auxotrophy): HLM
Method in brief: as §1

[15] = system: Saccharomyces cerevisiae BY4741 SeMeCo community; experiment: z-score of subpopulation abundance vs DMSO median, subpopulation auxotrophic for HUM; higher = larger share of this subpopulation than in DMSO controls; settings: 10 µM; 24 h; SM minimal medium; subpopulation (auxotrophy): HUM
Method in brief: as §1

[16] = system: Saccharomyces cerevisiae BY4741 SeMeCo community; experiment: z-score of subpopulation abundance vs DMSO median, subpopulation auxotrophic for LUM; higher = larger share of this subpopulation than in DMSO controls; settings: 10 µM; 24 h; SM minimal medium; subpopulation (auxotrophy): LUM
Method in brief: as §1

[17] = system: Saccharomyces cerevisiae BY4741 SeMeCo community; experiment: z-score of subpopulation abundance vs DMSO median, subpopulation auxotrophic for HLUM; higher = larger share of this subpopulation than in DMSO controls; settings: 10 µM; 24 h; SM minimal medium; subpopulation (auxotrophy): HLUM
Method in brief: as §1

SMILES	mean cell size [1]	z-score of prototroph abundance [2]	z-score of subpopulation abundance [3]	z-score of subpopulation abundance [4]	z-score of subpopulation abundance [5]	z-score of subpopulation abundance [6]	z-score of subpopulation abundance [7]	z-score of subpopulation abundance [8]	z-score of subpopulation abundance [9]	z-score of subpopulation abundance [10]	z-score of subpopulation abundance [11]	z-score of subpopulation abundance [12]	z-score of subpopulation abundance [13]	z-score of subpopulation abundance [14]	z-score of subpopulation abundance [15]	z-score of subpopulation abundance [16]	z-score of subpopulation abundance [17]
CCCCOc1ccc(C(=O)CCN2CCCCC2)cc1 [Dyclonine HCl]	12.2 ± 0.23	0.35	0.29	0.13	-0.57	-0.1	-0.73	0.14	-0.09	0.17	-0.42	-0.74	-0.26	-0.52	0.17	-0.27	-0.65
O=C1Cc2cc(CCN3CCN(c4nsc5ccccc45)CC3)c(Cl)cc2N1 [Ziprasidone HCl]	12.2 ± 0.18	-0.07	0	1.56	-0.99	0.97	-0.33	1.54	0.58	-0.4	-0.51	1.22	0.15	1.1	0.81	0.56	0.44
Clc1ccc(COC(Cn2ccnc2)c2ccc(Cl)cc2Cl)cc1 (centres undefined) [Econazole]	11.9 ± 0.17	-7.96	-1.6	-1.62	0.12	–	-0.93	-1.56	2.71	5.61	9.39	12.8	4.6	17.3	4.19	3.58	17.3
COCCOC(=O)C1=C(C)NC(C)=C(C(=O)OC(C)C)C1c1cccc([N+](=O)[O-])c1 (centres undefined) [Nimodipine]	12.31 ± 0.09	0.04	-0.26	0.55	0.32	-0.5	-0.12	-0.2	-0.32	0.19	0.69	-0.61	-0.01	-0.43	-0.42	0.35	-0.14
N#C/C(=C1/SC[C@@H](c2ccc(Cl)cc2Cl)S1)n1ccnc1 [Luliconazole]	12 ± 0.31	-8.67	-2.68	-1.35	-0.31	–	0.85	1.33	7.54	10.5	11.7	4.75	5.26	16.8	10.6	4.52	11.1
COC(=O)C1=C(C#N)NC(C)=C(C(=O)OC(C)C)C1c1cccc([N+](=O)[O-])c1 (centres undefined) [Nilvadipine]	12.6 ± 0.18	0.22	1.61	-0.93	-1.16	–	-1.37	-0.12	1.37	-1.66	–	–	-0.56	2.28	-0.21	-0.7	0.19
CCn1cc(C(=O)O)c(=O)c2cc(F)c(N3CCNCC3)nc21 [Enoxacin Sesquihydrate]	12.2 ± 0.23	-0.92	0.76	-0.96	1.2	-1.49	0.91	0	0.03	0.47	1.24	-0.59	-0.17	-0.85	0.88	0.36	-0.27
